From PubChem BioAssay AID588819 (The Scripps Research Institute Molecular Screening Center, 2011)
The campaign covered roughly 360,000 compounds. About 320 (0.089%) were called active. Shown is part of a subset that was picked to be rich in actives. Unmarked numbers belong to inactive results. No stated cut-off is given here; in the data, active means activation above about 19% (passing the limit was not always enough); inactive means the rest.

Biological target: Muscarinic acetylcholine receptor M1 (Homo sapiens) (UniProt P11229)
Test: human M1 muscarinic receptor positive allosteric modulators, primary screen, CHO-K1 cells, Fluo-8 calcium fluorescence, 1536-well (AID 588819)
Conditions: CHO-K1 hM1, Fluo-8 calcium fluorescence, ACh EC20; at 3 µM; stronger effect = higher value; 0% = ACh EC20, 100% = maximal ACh

Sequence of Muscarinic acetylcholine receptor M1 (Homo sapiens) (P11229 whole entry, looked up): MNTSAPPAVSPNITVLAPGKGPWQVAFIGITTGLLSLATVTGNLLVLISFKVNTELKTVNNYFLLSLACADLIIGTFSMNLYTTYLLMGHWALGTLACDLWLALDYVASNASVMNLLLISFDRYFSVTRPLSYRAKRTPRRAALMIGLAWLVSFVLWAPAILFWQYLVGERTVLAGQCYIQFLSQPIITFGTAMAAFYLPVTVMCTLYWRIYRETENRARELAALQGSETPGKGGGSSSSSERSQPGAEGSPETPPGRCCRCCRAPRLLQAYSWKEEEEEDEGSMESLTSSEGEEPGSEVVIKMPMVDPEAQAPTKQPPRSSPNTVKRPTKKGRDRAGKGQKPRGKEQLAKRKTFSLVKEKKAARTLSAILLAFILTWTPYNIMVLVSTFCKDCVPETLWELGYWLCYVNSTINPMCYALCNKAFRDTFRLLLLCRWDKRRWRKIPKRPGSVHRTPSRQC

| Structure (SMILES) | activation |
| --- | --- |
| COCCn1cnc2c1c(=O)n(CC(=O)NN)c(=O)n2Cc1ccccc1 | 13.3% |
| O=C(O)C1CCN1C1CCCCC1 (centres undefined) | 3.48% |
| O=C(O)c1ccc(NN=CC2=C(N3CCOCC3)/C(=C/c3ccccc3)CC2)cc1 | 1.33% |
| CCCCN(C)c1ccc([N+](=O)[O-])cc1 | -3.31% |
| CCOc1ccc2ccccc2c1/C=N/NC(=O)c1c(C)cc(C)[nH]c1=O | 7.97% |
| COc1ccccc1C(=O)NCC(=O)OCC(=O)Nc1nnc(-c2ccccc2)o1 | 7.11% |
| CC(OC(=O)c1ccccc1OCc1ccc(Cl)cc1)C(N)=O (centres undefined) | -0.86% |
| CC(Sc1ncnc2c1cnn2-c1ccccc1)C(=O)Nc1ccc(N2CCOCC2)cc1 (centres undefined) | 25.3% (active) |
| CN(C(=O)c1cccc(NC(=O)Cc2ccc(NC(=O)C3CCN(C(=O)C4CCCCC4)CC3)cc2)c1)C1CCC1 | 0.54% |
| CN1CCC(=NNC(=O)c2ccc(N(Cc3ccc(Cl)cc3)S(C)(=O)=O)cc2)CC1 | 4.92% |
| CC(NC(=O)C(C)(C)C)C(c1cccs1)N1CCN(Cc2ccccc2)CC1 (centres undefined) | -8.56% |
| Cc1ccc(C(O)P(=O)(OC(C)C)c2ccc(N(C)C)cc2)cc1 (centres undefined) | 9.51% |
| Cc1nc(-c2ccc(F)cc2)c(CC(=O)Nc2cc(S(=O)(=O)N3CCCCC3)ccc2C)s1 | 14.8% |
| COc1ccccc1C(=O)Nc1nc2nc(-c3ccccc3)cc(=O)n2[nH]1 | 10.9% |
| CCCC(=O)N1CCC1(C)C(=O)NCc1ccc(SC)cc1 (centres undefined) | 3.92% |
| Cc1cccc(NC(=O)C2CCCN2S(=O)(=O)c2ccc(F)cc2)c1C (centres undefined) | 3.34% |
| O=C1Nc2ccc(Br)cc2/C1=N/N=C/C1=C(N2CCOCC2)C(=C\c2ccccc2)/CC1 | 19.2% (active) |
| CC(=O)c1cccc(NC(=O)C2CCCN2S(=O)(=O)c2cccc3nsnc23)c1 (centres undefined) | -0.71% |
| CCOC(=O)C(=O)C1C(=O)Nc2ccccc21 (centres undefined) | 1.1% |
| Cc1ccc(-c2csc(N3CCN(c4cc5c(cc4Cl)nc(-c4ccncc4)n5CCOCCO)CC3)n2)cc1 | 21.4% |

| Structure (SMILES) | activation |
| --- | --- |
| CC(C)CCn1cnc2c1c(=O)n(CC(=O)NC(N)=O)c(=O)n2Cc1ccccc1 | 30.3% (active) |
| CCOCCOC(=O)C1=C(C)NC(=O)NC1c1ccc2c(c1)OCO2 (centres undefined) | 6.2% |
| Cc1ccc(N(Cc2ccc(C(=O)Nc3ccccc3C(=O)NCc3ccco3)cc2)S(C)(=O)=O)cc1C | -6.42% |
| O=C(Cn1nc(C(=O)O)c2ccccc2c1=O)Nc1ccc(F)cc1 | 1.79% |
| Cc1ccc(S(=O)(=O)N2CCC(C(=O)N[C@@H](C)C(=O)NCc3ccccc3)CC2)cc1 | 3.35% |
| CC1CC(=O)Nc2ccccc2N1C(=O)COc1ccc2cc(Br)ccc2c1 (centres undefined) | 12.5% |
| O=C(NNS(=O)(=O)c1c(F)cc(F)c(Cl)c1F)C12CC3CC(CC(C3)C1)C2 | -10.7% |
| Cc1ccc(N2C(=O)c3ccccc3C2(O)c2ncc[nH]2)cc1 (centres undefined) | 8.87% |
| NC(=O)C1CCN(Cc2nc3c(Br)cc(Br)cc3c(=O)[nH]2)CC1 | 8.06% |
| CC1(c2nnc(-c3ccncc3)o2)CC(c2cccnc2)=NO1 (centres undefined) | -4.79% |
| Cc1ccc(CSCC(=O)N(C)CC(=O)Nc2cccc(F)c2)cc1 | 11.3% |
| CCCCN(CC(=O)NC(C)(C)C)C(=O)C(=O)Nc1ccc2c(c1)OCCO2 | 7.88% |
| CS(=O)(=O)N(CC(=O)NC1CCCC1)Cc1ccc(F)cc1 | 0.34% |
| COCCCNC(=O)C1CC(=O)N(c2ccc(C)cc2)C1 (centres undefined) | 1.45% |
| CCn1c(CN2C(=O)CSc3ccccc32)n[nH]c1=S | -0.34% |
| Cc1ccc(N2CC(C(=O)Nc3cc(Cl)ccc3-n3cncn3)CC2=O)cc1 (centres undefined) | 8.82% |
| COc1ccc(CN2CC[C@H]3C=CC[C@@H](C(=O)N4CCOCC4)[C@H]3C2=O)cc1OC | 1.94% |
| CC1CCN(c2ccc([N+](=O)[O-])c(SCCO)c2)CC1 | 2.03% |
| OC(c1nc2ccc(F)cc2[nH]1)C(O)c1nc2ccc(F)cc2[nH]1 (centres undefined) | 3.09% |
| CCn1c(SC(C)C(=O)Nc2ccc(N3CCOCC3)cc2)nnc1-c1ccco1 (centres undefined) | 5.42% |

| Structure (SMILES) | activation |
| --- | --- |
| Cc1ccc(NS(=O)(=O)c2c(C)[nH]c(=O)[nH]c2=O)cc1C | 6.73% |
| O=C(O)Cc1csc(NC(=O)CSc2nnnn2-c2ccc(O)cc2)n1 | 11.2% |
| COC(=O)c1ccc(C(=O)Nc2cc(Cl)ccc2Cl)cc1NC(=O)c1ccccc1C | 7.99% |
| CNC(=O)c1nnc(Cc2ccc(Cl)cc2)o1 | 5.02% |
| CSc1nc(C)cc(SC(C(C)=O)C(=O)Nc2ccccc2)n1 (centres undefined) | 23.1% (active) |
| COCCNC(=O)NC(=O)COC(=O)C1(c2ccc(Cl)cc2)CC1 | -0.78% |
| CCOC(=O)N1CCN(c2c(NCCCN3CCCC(C)C3)c(=O)c2=O)CC1 (centres undefined) | 5.95% |
| O=C(Nc1ccc(F)cc1F)N1CCCN(CCOc2ccccc2)CC1 | 5.19% |
| CCc1c(C)nc2ncnn2c1N1CCC(C(=O)NCc2ccc3c(c2)OCO3)CC1 | 5.91% |
| COC(=O)c1ccc2nc(C3CCCCC3)c(Cc3cccc(F)c3)n2c1 | 27% (active) |
| Cc1ccc(NC(=O)CSc2nn3c(=O)c(C)nnc3s2)cc1Cl | 10.6% |
| COc1ccc(NC(=O)c2cnc(NS(=O)(=O)c3ccccc3)nc2)cc1 | 29.7% (active) |
| Cc1cccc(C)c1NC(=O)C1(N(C(=O)c2ccccn2)c2ccc(O)cc2)CCCCC1 | -1.06% |
| Cc1c(Cl)cnc(NC(=O)COC(=O)C2CCCC2)c1Cl | 4.9% |
| Cc1ccc(S(=O)(=O)NC(=O)N2CCCN(Cc3ccc(F)cc3)CC2)cc1 | 5.25% |
| CN(C)/C=C/c1c(C#N)c(=O)ncn1Cc1ccccc1 | -0.11% |
| CCCSC(=S)NC1CCS(=O)(=O)C1 (centres undefined) | 0.86% |
| COCCn1c(SCC(=O)N2CCCCCC2)nc2c(c1=O)SCC2 | 26.5% (active) |
| O=C(c1ccco1)N1CCN(C(=O)C2CC(c3ccc(F)cc3)=NO2)CC1 (centres undefined) | 25.8% (active) |
